Screening results deposited in PubChem BioAssay by National Center for Advancing Translational Sciences (NCATS).
Rows were chosen to be rich in hits. Some 1.1% of all compounds tested hit in one or more screens of this group.
SARS PLP yeast – inhibitors of SARS-CoV papain-like protease in yeast. Potency, µM (highest dose often 32.9 µM), hits mostly activators. AID 485353. 0.19% of 330,000 active. S. cerevisiae expressing SARS-CoV PLpro, growth rescue; calls by dose curve; note: nearly all actives have a fitted effect of over 55% in size
FBPA Giardia inh – blocks Giardia fructose-bisphosphate aldolase activity; A8B2U2; purified Giardia FBPA; Potency, µM (titrated, usually from 59.6 µM), actives largely listed as inhibitors; 0.71% of 290,000 active; AID 2451; note: nearly all actives have a fitted effect of over 55% in size
Target sequence (A8B2U2 whole entry, looked up): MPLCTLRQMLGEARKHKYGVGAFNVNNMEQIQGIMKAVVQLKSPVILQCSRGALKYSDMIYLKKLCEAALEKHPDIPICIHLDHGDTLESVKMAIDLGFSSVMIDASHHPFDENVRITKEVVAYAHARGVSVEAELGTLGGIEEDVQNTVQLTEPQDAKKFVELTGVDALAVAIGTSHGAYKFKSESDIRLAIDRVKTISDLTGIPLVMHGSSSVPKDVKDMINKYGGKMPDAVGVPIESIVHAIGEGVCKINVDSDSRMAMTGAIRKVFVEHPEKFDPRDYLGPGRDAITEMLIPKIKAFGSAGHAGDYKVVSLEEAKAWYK
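40 nM FBPA preincubated 10 min at RT with compound (up to 57.5 uM final), then substrate plus GAPDH/TPI/NAD/arsenate coupling and diaphorase/resazurin added. Fluorescence read after 20 min at RT, 525/598 nm.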
AmpC inh no detg – inhibitors of E. coli AmpC beta-lactamase without detergent. Potency, µM (top dose mostly 57.1 µM), hits mostly inhibitors. AID 485341. AmpC nitrocefin hydrolysis, absorbance 480 nm, 0.0001% Triton. P00811. 0.52% of 330,000 active; note: nearly all actives have a fitted effect of over 20% in size
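20 mM phosphate pH 7.0 + 0.01% (detergent screen) or 0.0001% Triton X-100; 5.3 nM AmpC reagent; cpd preinc 15 min RT; nitrocefin (800 uM stock) to start; A480 q20 s × 4 min; Activity was normalised to no-enzyme and no-compound control wells.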
AmpC inh detg – inhibitors of E. coli AmpC beta-lactamase with detergent; AmpC hydrolysis of nitrocefin, absorbance 480 nm, 0.01% Triton; 0.041% of 370,000 active; Potency, µM (top dose mostly 114 µM), most hits filed as inhibitors; P00811; note: nearly all actives have a fitted effect of over 25% in size
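20 mM phosphate pH 7.0 + 0.01% (detergent screen) or 0.0001% Triton X-100; 5.3 nM AmpC reagent; cpd preinc 15 min RT; nitrocefin (800 uM stock) to start; A480 q20 s × 4 min; Activity was normalised to no-enzyme and no-compound control wells.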
A number is an active result; - = inactive; ? = inconclusive; . = no result given; [ ] = dose if it differs, or a comment. Unless noted, calls come from the whole dose curve; as a rule, active = well fitted curve in the direction sought with a large enough effect; inconclusive = small, poorly fitted or top-dose-only effect, or another doubt; inactive = no such curve, though single readings can be large; an effect the other way counts as inactive or inconclusive.

SMILES | SARS PLP yeast | FBPA Giardia inh | AmpC inh no detg | AmpC inh detg
Cc1ccc(NC(=O)Cn2ncn3c(cc4ccccc43)c2=O)cc1C | . | . | . | -
CCOc1ccccc1C1N=C(c2ccc(OC)cc2)CC(c2ccccc2O)N1 (configuration not stated) | - | - | 32µM | -
Cc1ccc(C2=NN(C(=O)c3cccs3)C(c3ccccc3O)C2)cc1 (configuration not stated) | - | - | 7.94µM | -
NC(=NCCc1ccccc1)NS(=O)(=O)c1ccc2ccccc2c1 | - | - | - | -
Cc1n[nH]c(=S)n(/N=C/c2cccc([N+](=O)[O-])c2)c1=O | - | ? | - | -
O=C(NCCc1ccccc1)c1ccc2c(c1)N(Cc1ccccc1)C(=O)CS2=O (configuration not stated) | - | - | 5.01µM | ?
CCCC(=O)OC/C(O)=C(\C#N)c1nc2ccccc2[nH]1 | - | ? | -[2.29 µM] | -
Cc1cccc[n+]1CC(=O)/C=C1\N(C)c2ccccc2C1(C)C | - | - | - | -
Cc1ccc(-c2csc(=Nc3ccccc3)n2Cc2ccc3c(c2)OCO3)cc1 | . | . | . | -
Cc1cc(C(C)(C)C)oc1C(=O)N(CC(=O)NC1CCCC1)Cc1ccccc1Cl | - | - | 5.62µM | -
O=C(NC(=S)Nc1ccccc1)c1ccc(Br)o1 | - | - | -[2.29 µM] | -
COc1ccc(S(=O)(=O)NCCc2cn3cccc(C)c3n2)cc1OC | - | - | 10µM | ?
CC1(C)Cc2ccccc2C2=NNC(=O)C2=N1 | - | 4.46µM | - | -
CCOc1cc(C(=O)NCC(c2ccc(N(C)C)cc2)N2CCOCC2)cc(OCC)c1OCC (configuration not stated) | . | . | . | -
O=C(O)CC(CNS(=O)(=O)c1ccccc1)c1ccccc1 (configuration not stated) | - | - | 2.5µM | ?
Cc1cccc(NS(=O)(=O)c2ccc3c(c2)CCN3C(=O)C2CCC2)c1 | . | . | . | -
O=C(c1ccccc1Cl)N(C(=O)c1ccccc1Cl)c1nccc(-c2cccs2)n1 | - | 7.94µM | - | -
O=[N+]([O-])c1ccc(O)c2ncccc12 | - | 20µM | - | -
CCCCSc1nnc([C@@H]2CCCN2C(=O)OC(C)(C)C)o1 | - | - | - | 31.6µM
COc1ccc(NC(=O)Cn2c(=O)oc3cc(S(=O)(=O)N4CCC(C)CC4)ccc32)c(OC)c1 | . | . | . | -
COc1ccc(CN2CCN(C(C)C(=O)NC(C)c3ccc(F)cc3)CC2)cc1F (configuration not stated) | . | - | - | -
CCOc1cc(/C=C2\SC(=O)N(c3ccc(O)cc3)C2=O)ccc1O | - | - | 10µM | -
CCCc1ccc(/C=C2\C(=O)c3ccccc3C(O)=C2C(=O)OCC)cc1 | - | ? | 18µM | ?
CCCNC(=O)CCCCn1c(=S)[nH]c2c([nH]c3ccc(OC)cc32)c1=O | - | - | - | -
COc1cc(N=c2ssnc2Cl)c(OC)cc1Cl | - | ? | - | -
